{"source": "PubChem BioAssay (NCI)", "note": "The panel holds about 83,000 compounds, 20% with a hit somewhere; the sample as a whole holds those more often.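 For each line, cells grew in 96-well plates with the test compound present at a single concentration for 48 hours.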 Active and inactive are the calls of the source. The calls were made as follows: active = growth percent below 10; inactive = the rest."}
{"tested_on": "MCF7 breast", "test": "NCI-60 one-dose screen, 48 h (100 = growth as untreated, 0 = no growth, -100 = all killed)", "settings": "10 µM unless noted"}
{"smiles": "Cc1c(C(=O)C(SC(=S)N2CCOCC2)SC(=S)N2CCOCC2)nnn1-c1ccc([N+](=O)[O-])cc1", "growth": "79.5% (inactive)"}
{"smiles": "CC(=O)Cc1nsc(NC(=O)c2cc(-c3cc(Cl)ccc3Cl)oc2C)n1", "growth": "97.7% (inactive)"}
{"smiles": "COc1cc2ncnc(Nc3ccc(S(=O)(=O)Nc4cc(C)on4)cc3)c2cc1OCCCN1CCOCC1", "growth": "96.1% (inactive)"}
{"smiles": "O=C(c1ccc(F)cc1)C1CCN(CCn2c(=O)[nH]c3ccccc3c2=O)CC1", "growth": "97.6% (inactive)"}
{"smiles": "C=CCNc1ccc2c3c(cccc13)C(=O)N(CC=C)C2=O", "growth": "34% (inactive)"}
{"smiles": "COC(CCP(=O)(c1ccccc1)c1ccccc1)(C(=O)c1ccccc1)c1ccccc1", "note": "(centres undefined)", "growth": "35.1% (inactive)"}
{"smiles": "COc1cc2c(c(OC)c1OC)C(=O)CC(c1cccc(C(=O)Nc3ccc(Br)cc3)c1)O2", "note": "(centres undefined)", "growth": "42.9% (inactive)"}
{"smiles": "COc1cc(-c2ccc(-c3ccc(C(=N)N)s3)s2)cc(OC)c1OC", "growth": "-6.02% (active)"}
{"smiles": "[2H]C([2H])([2H])Oc1ccc(/C=C/C(=O)/C=C(/C=C/c2ccc(OC([2H])([2H])[2H])c(OC([2H])([2H])[2H])c2OC([2H])([2H])[2H])OB(F)F)c(OC([2H])([2H])[2H])c1OC([2H])([2H])[2H]", "growth": "28.2% (inactive)"}
{"smiles": "O=C(O)c1nn(-c2ccc(Cl)cc2)nc1N1CCCC1", "growth": "91% (inactive)"}
{"smiles": "COCCn1cc(-c2nc(-c3cc4cccnc4n3C)cs2)c2cc(OC)ccc21", "growth": "2.86% (active)"}
{"smiles": "CCOc1cc(\\C=N/N=C(N)/C(N)=N\\N=C/c2ccc(O)c(OCC)c2)ccc1O", "growth": "91.5% (inactive)"}
{"smiles": "CC(C)=CCC[C@](C)(O)C1CC[C@]2(C)[C@@H]1CC[C@@H]1[C@@]3(C)CC/C(=N\\OCCC#N)C(C)(C)[C@@H]3CC[C@]12C", "note": "(some centres undefined)", "growth": "63.2% (inactive)"}
{"smiles": "CCCc1cc(CCC)n2nc(N)nc2n1", "growth": "95.6% (inactive)"}
{"smiles": "CC(CN)[C@@H]1CC[C@]2(CO)CC[C@]3(C)[C@H](CC[C@@H]4[C@@]5(C)CCC(NCCO)C(C)(C)[C@@H]5CC[C@]43C)[C@@H]12", "note": "(some centres undefined)", "growth": "3.04% (active)"}
{"smiles": "COc1cccc(C(=O)Nc2cccc(NC(=O)c3ccccn3)c2)c1", "growth": "83% (inactive)"}
{"smiles": "Cc1ccc(S(=O)(=O)c2nc(-c3ccccc3)oc2S(C)=O)cc1", "note": "(centres undefined)", "growth": "-20% (active)"}
{"smiles": "O=[N+]([O-])c1ccc(Oc2cccc3c(Oc4ccc([N+](=O)[O-])cc4[N+](=O)[O-])cccc23)c([N+](=O)[O-])c1", "growth": "76.6% (inactive)"}
{"smiles": "CC1(C)CC(=O)C2=C(C1)OC(C(=O)c1ccccc1)C2c1cccc(Oc2ccccc2)c1", "note": "(centres undefined)", "growth": "28.5% (inactive)"}
{"smiles": "Cn1cc(-c2nc(-c3c[nH]c4c(Cl)nccc34)cs2)c2ccccc21", "growth": "44.7% (inactive)"}
{"smiles": "CCCCCN(CCCCC)CC(O)c1c(Cl)ccc2ccccc12", "note": "(centres undefined)", "growth": "72.2% (inactive)"}
{"smiles": "COc1cccc2cc(N(C)c3ncnc4ccccc34)ccc12", "growth": "6.28% (active)"}
{"smiles": "CN1C(=O)N(C)C2C1NN=c1s/c(=C\\c3ccccc3F)c(=O)n12", "note": "(centres undefined)", "growth": "18.6% (inactive)"}
{"smiles": "C#Cc1ccc(NC(=O)Cc2ccc(/C=C/C(=O)c3nccn3C)cc2)cc1", "growth": "21.5% (inactive)"}
{"smiles": "O=C1C2C(c3cccs3)C=C(c3ccc(Cl)cc3)N2C(=S)N1c1ccccc1", "note": "(centres undefined)", "growth": "90.9% (inactive)"}
{"smiles": "Cc1cc2nc(C(Cl)Cl)nc(-c3ccccc3)n2n1", "growth": "41.5% (inactive)"}
{"smiles": "O=C(NS(=O)(=O)c1ccccc1)n1cc(-c2ccncc2)c(-c2cc(O)cc(Cl)c2)n1", "growth": "102% (inactive)"}
{"smiles": "CCOC(=O)c1cc(C(=O)c2cc(OC)cc(OC)c2)n2ncccc12", "growth": "24.8% (inactive)"}
{"smiles": "CC1=C2[C@@H](CC1)[C@]1(C)O[C@@](C(C)C)(C[C@H]1OC(=O)CO)[C@H]2OC(=O)CCCc1ccccc1", "growth": "82.4% (inactive)"}
{"smiles": "O=C1/C(=C/c2cccc(Br)c2)COc2ccc(O)c(O)c21", "growth": "6.49% (active)"}
{"smiles": "Nc1nc(N)c2c(n1)NC(c1cccc(Nc3ccnc4cc(C(F)(F)F)ccc34)c1)CC(c1ccc(Cl)cc1)=N2", "note": "(centres undefined)", "growth": "16.1% (inactive)"}
{"smiles": "COc1ccc2c(c1)c(-c1nc(-c3cn(C)c4ccncc34)cs1)cn2C", "growth": "-55.7% (active)"}
{"smiles": "Cc1[nH]c(C(=O)Nc2ccc(C(N)=O)cc2OC(C)C)c(Cl)c1Cl", "growth": "88.7% (inactive)"}
{"smiles": "COc1cc2nc3cc([N+](=O)[O-])ccc3c(NCCCNCCO)c2cc1OC", "growth": "-28.5% (active)"}
{"smiles": "CC1OC(C(=O)N2CCN(CCO)CC2)CC1COC1CCCCC1", "note": "(centres undefined)", "growth": "103% [50 µM] (inactive)"}
{"smiles": "CC(C)(C)CC(C)(C)Nc1c(-c2c(O)c3ccccc3oc2=O)nc2sccn12", "growth": "91.7% (inactive)"}
{"smiles": "O=C1NCCS(=O)(=O)/C1=C\\C=C\\c1cccc(C(F)(F)F)c1", "growth": "18.2% (inactive)"}
{"smiles": "COC(=O)c1cc(-c2ccc(OC)c(OC)c2)[nH]c1N/N=C/c1c(Cl)cccc1Cl", "growth": "14.6% (inactive)"}
{"smiles": "Oc1cccc(-c2nc(-c3n[nH]c(=S)n3-c3ccccc3)cc3c2[nH]c2ccccc23)c1", "growth": "17.8% (inactive)"}
